Screening data from PubChem BioAssay.
An excerpt weighted towards active compounds, which were near 2.4% of everything screened.
D2 PAM-1 – human D2 receptor positive allosteric modulation | P14416 | DiscoveRx D2 beta-arrestin cells, luminescence, 90 min; 100% = 57 uM dopamine signal | potentiation, % (no concentration beside the values) | actives 0.23% (n = 360,000) | AID 624464; in the data active = potentiation above about 50%
Target sequence (P14416 whole entry, looked up): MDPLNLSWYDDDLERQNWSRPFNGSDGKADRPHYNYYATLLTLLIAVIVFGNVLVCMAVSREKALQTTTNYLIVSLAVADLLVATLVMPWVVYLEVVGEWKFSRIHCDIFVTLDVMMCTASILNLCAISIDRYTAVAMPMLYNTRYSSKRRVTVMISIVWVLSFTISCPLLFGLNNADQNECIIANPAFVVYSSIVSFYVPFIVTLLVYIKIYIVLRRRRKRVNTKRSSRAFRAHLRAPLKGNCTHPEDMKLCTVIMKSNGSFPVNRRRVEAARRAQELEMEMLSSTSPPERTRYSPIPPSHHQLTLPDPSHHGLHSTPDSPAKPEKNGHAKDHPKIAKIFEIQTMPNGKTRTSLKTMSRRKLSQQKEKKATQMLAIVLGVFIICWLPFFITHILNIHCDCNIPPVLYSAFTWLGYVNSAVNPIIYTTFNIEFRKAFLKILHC
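PathHunter beta-arrestin assay in DiscoveRx D2 cells. Compounds were added with an EC20 of dopamine (50 nM final) for 90 min at 37 deg C. Luminescence was read 1 h after detection reagent, with 57 uM dopamine as the EC100 control.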
D2 ag-1 – agonists of human D2 dopamine receptor | P14416 | HEK293 T-REx D2 cells, calcium flux agonist mode | activation, % at 2 µM | actives 0.53% (n = 340,000) | AID 485358;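 active = activation over 3 SD above normal in the single-dose calcium agonist read, cut at about 30% in these data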
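Tetracycline-induced HEK293 Trex cells with D2 receptor force-coupled to calcium signaling, plated overnight at 30 C and loaded with no-wash calcium dye. Calcium flux read kinetically for 180 s after compound addition; responses flag agonists.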
D2 antag – antagonists of human D2 dopamine receptor | P14416 | HEK293 TREx D2 cells, calcium flux, dopamine EC80 | inhibition, % at 10 µM | actives 2% (n = 340,000) | AID 485344; in the data active = inhibition above about 30%; inactive = below that, where a call was filed
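Tetracycline-induced HEK293 TREx cells expressing D2 receptor forced-coupled to calcium signalling, loaded with no-wash calcium dye. Compounds added and calcium flux read 180 s, then dopamine added at EC80 and read a further 180 s.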
D2 ag-2 – agonists of human D2 dopamine receptor (beta-arrestin); AID 624465; DiscoveRx PathHunter D2 beta-arrestin, luminescence, 90 min; 100% = 57 uM dopamine signal; P14416; actives 0.084% (n = 360,000); activation, % (test concentration not listed); in the data active = activation above about 40%
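Agonist mode: compounds alone added to overnight-plated D2 PathHunter cells for 90 min at 37 C, with 57 uM final dopamine (EC100) defining full response. Beta-arrestin recruitment detected by chemiluminescent reagent, read after 1 h at ambient temperature.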
D2 PAM-2 – positive allosteric modulators of human D2 dopamine receptor; potentiation, % at 10 µM; HEK293 T-REx D2, calcium flux, EC20 dopamine potentiation; actives 0.34% (n = 340,000); P14416;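 active = potentiation over 3 SD above the plate norm, cut at about 30% in these data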
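Tetracycline-induced HEK293 T-REx cells force-coupled to calcium signalling expressed D2; compounds were pin-added after a 10 s baseline, read kinetically 180 s, then an EC20 dopamine challenge followed with a further 180 s calcium read.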
A number is an active result; 0 = inactive; ? = inconclusive; - = no result shown.

SMILES | D2 PAM-1 | D2 ag-1 | D2 antag | D2 ag-2 | D2 PAM-2
OCCN(Cc1ccccc1)Cc1ccccc1O | 0 | 0 | 0 | 0 | 0
Cc1nc2ccccn2c(=O)c1CCN1CCC(C(=O)c2ccc(F)cc2)CC1 | 0 | 0 | 95 | 0 | 0
Cc1ccc(C)c(OCc2cc(C(=O)N(C)Cc3nccn3C)no2)c1 | 0 | 35 | 0 | 0 | 0
C=CCn1c(SCC(=O)Nc2ccc(C(=O)O)cc2)nc2sc(C)c(C)c2c1=O | 0 | 0 | 0 | 0 | 0
COc1ccc(C2c3ccc4ccccc4c3Oc3ncn(CCO)c(=N)c32)cc1OC (centres undefined) | 0 | - | - | 0 | -
CC(=O)N(C(C)=O)c1nc2nc(C)cc(C)n2n1 | 0 | 0 | 102 | 0 | 0
Cc1cccc(OCC(=O)O/N=C(\N)Cc2ccc(Cl)cc2)c1 | 0 | 0 | 0 | 0 | 33
Cc1ccc(C2C(=O)c3ccccc3C2=O)cc1 | 0 | 0 | 0 | 0 | 0
COc1cccc(CNCc2cccc(Br)c2)c1OC | 0 | 0 | 36 | 0 | 0
N/C(Cc1ccc([N+](=O)[O-])cc1)=N\OC(=O)c1cccc(Br)c1 | 0 | 0 | 0 | 63 | 0
c1cc(CNc2ccc3c(c2)OCCO3)ccn1 | 0 | 0 | 0 | 0 | 31
Cc1ccc2oc(C(F)(F)C(F)F)cc(=O)c2c1 | 0 | 0 | 0 | 0 | 0
O=C(NCc1ccccc1CN1CCCC1)c1ccc(OCc2cscn2)cc1 | 0 | 0 | 35 | 0 | 0
COc1ccc(C(=O)NNC(=S)NC(=O)c2ccc(F)cc2)cc1Br | 0 | - | - | 0 | -
O=C(NN=C1CCCCCC1)C(=O)Nc1cccc(Br)c1 | 0 | 0 | 0 | 0 | 0
CCOc1ccc(C(=O)NC2C(=O)N3C(C(=O)O)=C(COC(C)=O)CSC23)cc1OCC (centres undefined) | 0 | 0 | 0 | 0 | 0
CCCc1nnc(NC(=O)CCS(=O)(=O)c2ccccc2)s1 | 0 | 0 | 0 | 0 | 32
O=C(Cc1cccc(NC(=O)C2CCCN(C(=O)CCc3ccccc3)C2)c1)Nc1cccc(C(=O)N2CCCCC2)c1 (centres undefined) | - | - | - | 0 | -
Cc1ccc(OCCCCN2CCc3ccccc3C2)cc1 | 0 | 0 | 73 | 0 | 0
CCCC1C(C#N)=C(N)Oc2cc(C)n(C)c(=O)c21 (centres undefined) | 0 | 0 | 0 | 0 | 0
O=c1[nH]c(Nc2ccc3c(c2)OCCO3)nnc1Cc1ccccc1 | 0 | 0 | 49 | 0 | 0
Brc1ccccc1OCCCCN1CCCCC1 | 0 | 0 | 76 | 0 | 0
O=C(COC(=O)Cc1ccc(Br)cc1)NCC1CCCO1 (centres undefined) | 0 | - | - | 0 | -
COc1ccc(N2CCN(C(=O)CCNS(=O)(=O)c3ccc(Br)s3)CC2)cc1 | 0 | 0 | 0 | 0 | 86
O=C(CSc1nnc(-c2ccc(Br)o2)n1Cc1ccccc1)c1ccccc1F | 0 | 0 | 0 | 0 | 71
SMILES | D2 PAM-1 | D2 ag-1 | D2 antag | D2 ag-2 | D2 PAM-2
C/C(=N/NC(=O)c1nnn(-c2nonc2N)c1-c1ccccc1)c1ccncc1 | 0 | 0 | 0 | 0 | 0
Cc1nc2c(-c3ccc(F)cc3)c(C)nn2c(C)c1CCC(=O)N1CCOCC1 | 0 | 0 | 0 | 0 | 0
N/C(=N\OC(=O)c1cccc(Cl)c1)c1cccnc1 | 138 | 0 | 0 | ? | 0
O=C(CSc1ncc(-c2ccc(F)cc2)n1Cc1ccco1)Nc1ccc2c(c1)OCO2 | 0 | 0 | 37 | 0 | 0
CC1CCN(c2oc(-c3ccc(F)cc3)nc2C#N)CC1 | 0 | 0 | 0 | 0 | 0
COc1ccc(Cl)cc1C(=O)NNC(=S)NC(=O)c1ccc(F)c(F)c1 | 0 | 0 | 40 | 0 | 0
O=C(N=C1SC2CS(=O)(=O)CC2N1c1ccccc1F)C1CCCCC1 (centres undefined) | 0 | 0 | 0 | 0 | 0
Cc1cc(N2CCOCC2)nc2ccc(NC(=O)CCC(=O)N3CCN(c4ccccc4)CC3)cc12 | 0 | 0 | 0 | 0 | 31
O=c1c2c(nc3c(-c4ccccc4)c[nH]n13)CCCC2 | 0 | 0 | 0 | 0 | 0
Cc1ccc2oc(-c3cccc(NC(=S)NC(=O)c4cccs4)c3)nc2c1 | 0 | 0 | 0 | 0 | 0
COc1ccc(C(=O)c2ncc(C(F)(F)F)cc2Cl)cc1 | 0 | 0 | 0 | 0 | 0
O=C(Nc1ccn(CCCN2CCN(Cc3cccc4ccccc34)CC2)c(=O)n1)OCc1ccccc1 | 0 | - | - | 0 | -
CCCCn1c(CCC(=O)O)ccc1-c1cccs1 | 0 | 0 | 40 | 0 | 0
COC(=O)/C(=C/Nc1ccc(O)cc1)[N+](=O)[O-] | 86 | 0 | 0 | 0 | 0
COC(=O)c1ccc(CN2CCCCC2)cc1 | 0 | 0 | 35.2 | 0 | 0
CN(C(=O)CSc1nnc(-c2ccccc2)n1C)C1CCS(=O)(=O)C1 (centres undefined) | 0 | 0 | 0 | 0 | 0
CCOC(=O)CC(NC(=O)c1cc2ccccc2oc1=O)c1cccc([N+](=O)[O-])c1 (centres undefined) | 0 | 0 | 0 | 0 | 0
C=CCN1C=CC(=CC=C(C#N)C#N)C=C1 | 0 | 53 | 0 | 0 | 0
O=C(CSc1nc2ccccc2[nH]1)Nc1c(F)c(F)c(F)c(F)c1F | 0 | 0 | 0 | 0 | 43
Cc1cc(C)c(C)c(OCCCCN(C)Cc2ccccc2)c1 | 0 | 0 | 31 | 0 | 0
COC(=O)c1cc2c(=O)c3ccccc3oc2nc1C | 0 | 0 | 0 | 0 | 0
CCCNC(=O)NC(=O)COC(=O)c1ccc(S(=O)(=O)N(C)c2ccccc2OC)cc1 | 0 | 0 | 0 | 0 | 0
COCCCNC(=O)c1cn(Cc2c(F)cccc2Cl)nn1 | 0 | 0 | 32 | 0 | 0
COc1cccc(/C=N/NC(=O)C(=O)N2CCCC2)c1O | 0 | 0 | 0 | 0 | 0
O=C(CC1SC(N2CCCC2)=NC1=O)Nc1ccc(C(=O)NCc2ccccc2F)cc1 (centres undefined) | 0 | - | - | 0 | -
SMILES | D2 PAM-1 | D2 ag-1 | D2 antag | D2 ag-2 | D2 PAM-2
COc1cc(-c2cc(C(=O)Nc3ccccc3N3CCOCC3)c3ccccc3n2)cc(OC)c1OC | 0 | 0 | 0 | 0 | 33
Cc1ccc(C2C(C#N)=C(N)Oc3cc(N)ccc32)cc1 (centres undefined) | 0 | 0 | 0 | 0 | 0
CCCCOc1ccc(NC2=NC3(CCCCC3)N=C(N)N2)cc1 | 0 | 0 | 35 | 0 | 0
O=C1CCN(S(=O)(=O)c2ccccc2)CCN1CCOCc1ccc(F)cc1 | 0 | 0 | 0 | 0 | 0
Cc1csc2nc(CNS(=O)(=O)N(C)C)cn12 | 0 | 0 | 0 | 0 | 0
Nc1nnnn1/N=C/c1cccc(OCc2ccccc2Cl)c1 | 0 | 0 | 31 | 0 | 0
CCCN(CC(=O)Nc1ccccc1C)C(=O)c1ccc(S(=O)(=O)N2CCCC2)cc1 | 0 | 0 | 30 | 0 | 0
CCOc1ccc(NC(=O)c2nc3nc(C)cc(C(F)F)n3n2)cc1 | - | 0 | - | - | 0
